# S1P3 antagonist: antagonists of human S1P3 receptor. Q99500. CHO S1P3 NFAT-BLA reporter, FRET fluorescence, antagonist mode. inhibition, % at 4.98 µM. 170,000 compounds, 0.27% hits. AID 485;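 active = inhibition above the plate cutoff, the mean inhibition of test wells on that plate plus 3 SD, cut at about 28% in these data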;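 note: cells challenged with S1P at its EC80 of 0.8 µM; blue over green emission ratio from cleaved BLA substrate after 4 h stimulation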
# Target sequence (Q99500 whole entry, looked up): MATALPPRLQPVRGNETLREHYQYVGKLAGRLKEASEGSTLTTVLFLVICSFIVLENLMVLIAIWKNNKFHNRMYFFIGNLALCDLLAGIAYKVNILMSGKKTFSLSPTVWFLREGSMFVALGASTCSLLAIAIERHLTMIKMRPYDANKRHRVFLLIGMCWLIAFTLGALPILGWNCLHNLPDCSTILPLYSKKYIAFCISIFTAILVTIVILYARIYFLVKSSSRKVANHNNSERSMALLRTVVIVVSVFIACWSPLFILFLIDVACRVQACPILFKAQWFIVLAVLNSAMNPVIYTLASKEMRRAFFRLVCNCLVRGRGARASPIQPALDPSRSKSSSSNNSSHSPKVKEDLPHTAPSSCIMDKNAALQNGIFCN
# S1P4 ag: activates the human S1P4 receptor | O95977 | S1P4-expressing cell line, agonist reporter assay | activation, % at 4.98 µM | 220,000 compounds, 0.35% hits; in the data active = activation above about 11%
# Hsp70 act: switches on Hsp70 transcription; HeLa Hsp70 promoter luciferase reporter, luminescence; scaled: vehicle 0, proteasome-inhibitor control 100%; activation, % at 10 µM; 200,000 compounds, 0.04% hits; AID 1203;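 active = activation above the mean across all tested compounds plus 3 SD, cutoff set per campaign, cut at about 5.5% in these data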
# S1P4 antagonist: human S1P4 receptor antagonism; inhibition, % at 4.98 µM; S1P4-expressing cells, antagonist mode, reporter read-out; 220,000 compounds, 0.26% hits; O95977; in the data active = inhibition above about 29%
# HSF1 inhib: HSF1 inhibition; NIH3T3-HGL HSE-luciferase, MG132-induced, luminescence 8 h; hits give low values; activity change, negative = inhibition, % at 7.5 µM (by protocol); 300,000 compounds, 0.77% hits;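 active = more than half of replicate wells show activity change below -50%, luminescence cut by over half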;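 note: luciferase reports HSF-1 transcriptional activity via heat shock element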
# HSF1 activator: increases HSF-1 driven luciferase reporter signal | activation, % at 9 µM | 300,000 compounds, 1.7% hits | NIH3T3-HGL HSF-1 luciferase reporter, MG132, 8 h; 100% = twice DMSO control signal;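 active = mean replicate activation of at least 50% with a set share of replicates each reaching 50%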
# Hits are given with their value; - = inactive; . = no result shown. Rows were chosen to be rich in hits. Some 2.9% of all compounds tested hit in one or more screens of this group.
SMILES,S1P3 antagonist,S1P4 ag,Hsp70 act,S1P4 antagonist,HSF1 inhib,HSF1 activator
COc1ccc(CN(C)Cc2c(O)ccc3ccccc23)cc1,.,.,.,.,-,219
O=C(CCN1C(=O)/C(=C/C=C/c2ccccc2)SC1=S)Nc1ccccn1,-,-,-,-,-,-
O=C(CN1CCN(Cc2ccccc2Cl)CC1)N=Nc1c(O)[nH]c2ccccc12,-,-,-,-,-,52
CC(C)(C)NC(=O)COc1ccc2oc3c(c2c1)CCCC3,.,.,.,.,-,-
COCCn1c(SCc2nc3ccccc3s2)nc2ccccc21,-,-,-,-,-,77
Cc1csc(CNC(=O)C2CCC(=O)N(CCCc3ccccc3)C2)n1 (stereo not given),.,.,.,.,-,-
CCOc1cc(/C=C2\CN(C)C/C(=C\c3ccc(O)c(OCC)c3)C2=O)ccc1O,.,.,.,.,-,-
FC(F)(F)c1cnc(/C=C/Nc2ccccc2Cl)c(Cl)c1,.,-,-,-,-,51.8
Cc1ccc(C2=Nc3ccccc3N=C(C(Cl)Cl)C2)cc1,-,-,-,-,-,93
O=C(c1ccccc1)C(CCC(CN1CCOCC1)C(=O)c1ccccc1)CN1CCOCC1 (stereo not given),.,-,-,-,-,85.9
COc1ccc(-n2c(-c3ccc(F)cc3)cnc2SCC(=O)NCc2ccco2)cc1,.,-,-,-,-54,-
CCC(=O)n1nc(-c2cccnc2)nc1NCc1cccs1,-,-,-,-,-91,-
Cc1cc(NCCN2CCOCC2)n2nc(C)c(-c3ccc(Cl)cc3)c2n1,-,-,-,-,-,65.0
COc1ccc(C(=O)C(CCCCC(CN(C)C)C(=O)c2ccc(OC)cc2)CN(C)C)cc1 (stereo not given),.,-,-,-,-,-
O=C(CCCN1C(=O)/C(=C/c2ccccc2Cl)SC1=S)NNC(=O)c1cccnc1,-,-,.,-,-,-
CCc1ccc(C(=O)NNC(=O)CCC2CCCCC2)cc1,.,.,.,.,-,-
O=C(COC(=O)c1cc(S(=O)(=O)NCc2ccccc2)ccc1O)c1cc2ccccc2o1,-,-,.,-,-,-
CCn1c(SCc2nc3ccccc3s2)nnc1-c1ccccc1,.,-,-,-,-,-
CCOC(=O)C1CCCN(C(=O)c2cc3c(OC)c(OC)c(OC)cc3[nH]2)C1 (stereo not given),.,.,.,.,-,-
COc1ccc(/C=C2\CCc3ccccc3C2=O)cc1O,.,.,.,.,-,-
O=c1[nH]c2ccccc2nc1-c1ccccc1,-,-,.,-,-,-
CCS(=O)(=O)N1CCC(C(=O)Oc2ccc(C(=O)OC)cc2)CC1,.,.,.,.,-,-
Cc1cc(/C=C(\C#N)C(=O)Nc2ccccc2)c(C)n1-c1cccnc1,-,-,-,-,-,58.2
COc1ccc2[nH]c(=O)c(CN(Cc3cccs3)S(=O)(=O)c3c(C)ccc4nsnc34)cc2c1,.,-,-,-,-64,-
Cc1ccsc1C(=O)N/N=C/c1ccc2c(c1)OCO2,-,-,-,-,-,52
SMILES,S1P3 antagonist,S1P4 ag,Hsp70 act,S1P4 antagonist,HSF1 inhib,HSF1 activator
CCN1CCN(C(=O)C2CCN(C(=O)c3cc4sccc4n3CC)CC2)CC1,-,-,-,-,-70,-
CN(Cc1ccon1)C(=O)C1CCC(=O)N(CCc2ccc(Cl)cc2)C1 (stereo not given),.,.,.,.,-,-
Cc1ccc(CNC(=O)CS(=O)(=O)Cc2nc(-c3ccc(C)cc3)oc2C)cc1,.,.,.,.,-,-
CC(C)c1ccc(/C=N/n2nnnc2Nc2ccccc2)cc1,.,-,-,-,-,55.3
CCOC(=O)C1=C(c2ccccc2)NC(=O)NC1c1cc(Br)c(O)c(OC)c1 (stereo not given),-,-,-,-,-,79
O=C(Nc1ccc(OC(F)F)cc1)c1cc[n+]([O-])cc1,.,.,.,.,-,-
CC(CN1CCOCC1)OC(=O)C(C)(c1ccccc1)c1ccccc1 (stereo not given),.,-,-,-,-,-
CCOc1cccc(C(=O)Nc2cc(C)ccc2NC(=O)c2ccco2)c1,.,.,.,.,-,-
COc1cccc(CNC(=O)[C@H](C)NC(=O)C2CCN(S(=O)(=O)c3ccccc3)CC2)c1,.,.,.,.,-,-
Cc1cccc(-c2nnc(NC(=O)c3cccs3)s2)c1,-,-,-,-,-79.7,-
CCCC(=O)n1nc(-c2cccnc2)nc1NCc1cccs1,-,-,-,-,-,-
CCc1ccccc1NC(=O)COc1ccc2c(=O)c(Oc3cc(C)ccc3C)coc2c1,-,-,-,-,-,71
O=C(NCCc1ccccc1)c1ccc2c(c1)OCCO2,.,.,.,.,-66,-
Cc1ccc(NC(=O)CN(C)Cc2nc3ccccc3c(=O)[nH]2)c(Br)c1,.,-,-,-,-,52.9
O=C(O)c1cccnc1Sc1ccc(Cl)cc1,-,-,-,-,-,-
C=CCNC(=S)Nc1sc2c(c1C#N)CCCC2,-,-,-,-,-54,-
CC(=O)OCCNc1cc(SC(C)C)c2nonc2c1[N+](=O)[O-],-,-,-,-,.,.
CCOC(=O)C1C(=O)OC(C)(C)C1C(C)C(=O)c1ccc(C)cc1C (stereo not given),-,-,-,-,-,56
COCCn1c(=NC(=O)c2cc(Cl)sc2Cl)sc2cc(S(N)(=O)=O)ccc21,-,-,-,-,-,-
COc1ccc(-n2nc3c(c2NC(=O)c2ccc(Br)o2)CS(=O)(=O)C3)cc1,.,.,.,.,-,-
Clc1cccc(Cl)c1/C=N\Nc1nccs1,.,-,-,-,-,141.7
Cc1ccc(C(=O)Nc2nc3c(s2)CCCC3)o1,-,-,-,-,-,60.1
COc1ccc(/C=C/C(=O)OCC(=O)c2c(C)[nH]c3ccccc23)cc1OC,-,-,-,-,-,-
CC(=O)Nc1ccc(S(=O)(=O)Nc2nc3ccccc3nc2Nc2ccc3ccccc3c2)cc1,-,-,-,-,-,105.7
COc1ccc2c(c1)c(C(=O)N/N=C/c1ccccc1Cl)c(C)n2C,-,-,.,-,-,56
SMILES,S1P3 antagonist,S1P4 ag,Hsp70 act,S1P4 antagonist,HSF1 inhib,HSF1 activator
Cc1cccc(N2CCN(c3cccc(C)c3)C2c2cccnc2)c1,-,-,-,-,-,67
COc1ccc(CNC(=O)CNC(=O)CNS(=O)(=O)c2ccc(C)c(C)c2)cc1,.,.,.,.,-,-
CCCCNC(=O)COC(=O)c1c2c(nc3ccccc13)CCC2,.,.,.,.,-,-
CC1=CN2C(=N)/C(=C/c3ccc([N+](=O)[O-])o3)C(=O)N=C2S1,-,-,-,-,-,75.4
CCOC(=O)C1CCCN(S(=O)(=O)c2c(C(=O)N3CCCCC3)c(C)n(C)c2C)C1 (stereo not given),.,.,.,.,-,-
CCCOc1ccc(/C=C/c2[nH]c(=O)[nH]c(=O)c2[N+](=O)[O-])cc1OCC,-,-,.,-,-,-
O=C(Nc1ccc(Cc2ccncc2)cc1)c1ccc([N+](=O)[O-])o1,.,.,.,.,-,144
O=C(Nc1cccc(Cl)c1)C1COc2ccccc2O1 (stereo not given),.,.,.,.,-,-
COc1cc(/C=N/N=C2/C(=O)Nc3ccccc32)cc(OC)c1O,-,-,-,-,-72,-
O=C(O)c1cccnc1Sc1ccccc1,-,-,-,-,-,72.0
O=C1CSC(c2cccnc2)N1Cc1ccc(Cl)c(Cl)c1 (stereo not given),-,-,.,-,-,-
CC/C(=N\n1nnnc1Nc1ccccc1)c1ccccc1,.,-,-,-,-,-
O=c1cc(CSc2ccc(Cl)cc2)nc(N2CCCCC2)[nH]1,-,-,-,-,-,65
